Screening data: PubChem, National Center for Advancing Translational Sciences (NCATS)
Compounds with a hit are over-represented: about 12% of the library has one in this group of screens.
L3MBTL1 block = blocks human L3MBTL1; AID 485360; Potency, µM (top dose mostly 57.1 µM), inactives show top-dose activity, negative = inhibition, most hits filed as inhibitors; Q9Y468; AlphaScreen L3MBTL1–H3K9me1 peptide binding; 0.66% of 230,000 active; also: % is scaled to controls: 0 for no effect and ±100 for the full control effect; nearly all actives have a fitted effect of over 60% in size
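First, the protein-peptide complex forms for 30 min at room temperature (L3MBTL1 50 nM, biotinylated H3K9me1 peptide 75 nM). Next, compounds are pin-transferred and incubated 30 min. Finally, AlphaScreen beads are added and read after 30 min.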
BAZ2B block = blocks human BAZ2B | AlphaScreen BAZ2B-H3K14Ac peptide displacement | 4.4% of 360,000 active | Q9UIF8 | Potency, µM (series often up to 114 µM), for inactives: at the top dose activity change, negative = inhibition, hits mostly inhibitors; also: % is scaled to controls: 0 for no effect and ±100 for the full control effect; nearly all actives have a fitted effect of over 60% in size
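Protein-peptide AlphaScreen: BAZ2B 50 nM, b-H3K14Ac 50 nM, 1x PBS pH 7.4 + 0.01% Tween-20. Preincubation 30 min RT; cpd 30 min RT (top 110 uM); beads 20 min RT, light-protected.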
JMJD2A Tudor = JMJD2A Tudor domain (human) inhibition; AlphaScreen JMJD2A-Tudor / H3K4me3 peptide binding; 4.4% of 390,000 active; AID 504339; Potency, µM (titrated, usually from 114 µM), for the others: at the highest dose activity change, negative = inhibition, hits mostly inhibitors; O75164; also: % is scaled to controls: 0 for no effect and ±100 for the full control effect; nearly all actives have a fitted effect of over 50% in size
Sfp PPTase inh = inhibitors of Bacillus subtilis Sfp phosphopantetheinyl transferase; Q9F4F7; Biochemical Sfp PPTase activity, qHTS; Potency, µM, inactives show largest response in the series, negative = inhibition, actives largely listed as inhibitors; 3.5% of 310,000 active;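 also: the enzyme is Sfp with the accession as filed and its product quenches rhodamine fluorescence; 0% = enzyme reaction without inhibitor and -100% = no enzyme wells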
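Buffer: 50 mM Hepes-Na pH 7.6, 10 mM MgCl2, 0.01% Nonidet P-40, 0.01% BSA. Enzyme 15 nM, pre-exposed to compound 15 min; substrates then added and fluorescence change tracked over 30 min.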
HP1b chromo inh = inhibitors of HP1-beta chromodomain binding to methylated histone tails. 0.56% of 390,000 active. AID 540317. P83916. Potency, µM (titrated, usually from 114 µM), for inactives: at the top dose activity change, negative = inhibition, usual class: inhibitors. AlphaScreen HP1-beta / biotin-H3K9me3 peptide binding; also: nearly all actives have a fitted effect of over 70% in size
Target sequence (P83916 whole entry, looked up): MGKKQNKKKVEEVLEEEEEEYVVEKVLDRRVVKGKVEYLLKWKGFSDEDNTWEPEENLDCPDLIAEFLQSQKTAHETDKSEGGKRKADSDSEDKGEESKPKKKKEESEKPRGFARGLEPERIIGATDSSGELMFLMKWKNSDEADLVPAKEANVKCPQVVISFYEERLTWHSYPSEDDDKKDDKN
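AlphaScreen: HP1-beta (50 nM) preformed 30 min with biotin-H3(1-18)K9me3 peptide (50 nM) in PBS pH 7.4, 0.01% Tween-20. Compound added for 30 min at RT, then streptavidin donor/nickel chelate acceptor beads (10 ug/mL) for 30 min.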
G9a inh = G9a (human) methyltransferase inhibition. G9a H3K9 monomethylation, AlphaScreen, 2 h. Potency, µM (doses to about 102 µM), for inactives: at the highest dose activity, negative = inhibition, hits mostly inhibitors. 8.8% of 350,000 active. AID 504332; also: % is scaled to controls: 0 for no effect and ±100 for the full control effect; nearly all actives have a fitted effect of over 75% in size
Target sequence (Q96KQ7 913-1193 limits assumed): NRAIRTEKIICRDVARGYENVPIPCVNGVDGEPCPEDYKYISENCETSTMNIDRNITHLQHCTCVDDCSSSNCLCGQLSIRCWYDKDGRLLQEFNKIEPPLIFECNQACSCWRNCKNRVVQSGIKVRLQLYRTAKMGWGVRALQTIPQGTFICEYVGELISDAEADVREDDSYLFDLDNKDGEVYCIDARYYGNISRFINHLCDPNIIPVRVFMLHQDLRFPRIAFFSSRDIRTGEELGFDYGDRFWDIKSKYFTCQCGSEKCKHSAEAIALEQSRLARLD
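Using a bead-based AlphaScreen, monomethylated H3K9 product from 2 h room-temperature reactions (G9a 20 nM, peptide 500 nM, SAM 20 uM) was detected with 0.5 ug/mL rabbit anti-H3K9me1 antibody.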
* hit, by the source's call; ? = inconclusive; · = no result shown; [ ] = another dose, or the depositor's remark. Calls follow the shape of the dose curve; as a rule, active = well fitted curve in the direction sought with a large enough effect; inconclusive = small, poorly fitted or top-dose-only effect, or another doubt; inactive = no such curve, though single readings can be large; an effect the other way counts as inactive or inconclusive. Potency is read from the fitted curve at half-maximal effect.

SMILES | L3MBTL1 block | BAZ2B block | JMJD2A Tudor | Sfp PPTase inh | HP1b chromo inh | G9a inh
C=CCn1c(SCc2n[nH]c(=S)n2-c2ccccc2)nnc1-c1ccccc1 | -3% | -13% | 11µM* | -2% | 37% | 11µM*
O=c1cc(-c2ccccc2)oc2c1ccc1ccccc12 | · | · | · | 45µM* | · | ·
CCOC(=O)c1c(NC(=O)c2cccc([N+](=O)[O-])c2C(=O)O)sc2c1CCCC2 | · | 4% | -26% | 10% | 57% | 21%
O=[N+]([O-])c1ccc(N=Nc2ccc(O)c3ccccc23)cc1 | · | · | 3.2µM* | · | 7.9µM* | ·
COc1cc(NS(=O)(=O)c2ccc(NC(=S)NC(=O)c3sc4ccccc4c3Cl)cc2)nc(OC)n1 | ? | 50µM* | -33% | 50µM* | ? | ?
CCCCN(C(=O)c1cc(Cl)nc2ccccc12)c1c(N)n(Cc2ccccc2)c(=O)[nH]c1=O | 4% | -5% | -12% | · | 18% | 50µM*
CCOC(=O)CN1CC23C=CC(O2)C(C(=O)NC2CCCC2)C3C1=O (stereo not drawn) | -1% | 25% | -6% | ? | 44% | 45µM*
CCOc1cc(C(=S)N2CCCC2)ccc1OCc1ccccc1 | -10% | -30% | -20% | 15% | 3% | 1%
COc1ccc(C2CC(=O)c3c([nH]c(C(=O)OCCOc4ccccc4)c3C)C2)cc1OC (stereo not drawn) | · | -3% | -21% | · | 7% | -24%[59 µM]
COc1ccc(N2Nc3n[nH]c(N)c3N2)cc1 | -5% | -35% | ? | 3% | -2% | 7.9µM*
CCOc1ccc(-c2cn3c(n2)sc2cc(C(=O)NCCc4ccc(OC)c(OC)c4)ccc23)cc1 | · | 0% | 4% | · | 43% | 2%[59 µM]
c1ccc(-c2csc3ncnc(N4CCN(Cc5ccc6c(c5)OCO6)CC4)c23)cc1 | · | ? | ? | -15% | 17% | 11%[2.33 µM]
CCC(C(=O)Nc1nnc2n1CCS2)c1ccccc1 (stereo not drawn) | · | -37% | -24% | · | 16%[57 µM] | -47%[59 µM]
O=c1c2ccccc2c(/C=N/n2cnnc2)c(O)n1-c1ccccc1F | -8% | ? | ? | -8% | 27% | 71µM*
CCN(CC(=O)Nc1ccccc1OC)CC(=O)Nc1ccccc1-c1ccccc1 | · | 28µM* | 2.2µM* | 35µM* | ? | 50µM*
COc1ccccc1CNC(=O)CN1C(=O)COc2ccc(S(=O)(=O)N3CCC(C)CC3)cc21 | · | -15% | -21% | · | 26% | -2%[59 µM]
Cc1cc(NC(c2cccnc2)c2c(C)[nH]c3ccccc23)no1 (stereo not drawn) | -12% | 6% | -16% | -13% | 4% | -44%[12.7 µM]
CC(C)(C)N=C1NN=C(c2ccc(Cl)cc2)CS1 | -18% | ? | ? | 1% | 0% | -1%[59 µM]
Cc1ccc(C(=O)/C=C/c2c[nH]c3ccccc23)cc1 | 19% | ? | -16% | -14% | 30% | 3%[12.7 µM]
CCOC(=O)c1ccc(CN(Cc2ccc(F)cc2)S(=O)(=O)c2cc(C(=O)Nc3ccccc3CC)ccc2F)cc1 | · | 1% | -11% | · | 54% | 0%[59 µM]
Cc1ccccc1C(=O)OC1OC(=O)C(Cl)=C1Nc1ccc(C(=O)O)cc1 (stereo not drawn) | ? | 1% | 14µM* | -11% | ? | ?
CCc1ccc(CNc2ccc3c(c2)ncn3CC)cc1 | · | ? | 45µM* | -2% | ? | 11µM*
COc1cc(CNc2ccc3[nH]c(=O)[nH]c3c2)cc(Br)c1OCC(=O)NC(C)(C)C | · | 40µM* | 56µM* | -10% | -36% | -12%[12.7 µM]
Cc1ccc(S(=O)(=O)c2cn(CC(=O)Nc3ccc(F)cc3)c3cc4c(cc3c2=O)OCO4)cc1 | · | 1% | 0% | · | 43% | -4%[59 µM]
Cc1cc(C)cc(N2C(=O)C=CC2=O)c1 | · | · | 20µM* | · | 13µM* | ·
SMILES | L3MBTL1 block | BAZ2B block | JMJD2A Tudor | Sfp PPTase inh | HP1b chromo inh | G9a inh
CCOC(=O)CSc1nc2sc3c(c2c(=O)[nH]1)CC(C)(CC)OC3 (stereo not drawn) | · | 4% | -7% | 4% | 23% | 32µM*
COc1ccc(-c2cc(C(=O)Nc3c(Cl)cc(Cl)cc3Cl)c3ccccc3n2)cc1OC | 2% | -4% | -33% | ? | 24% | -5%[59 µM]
Cc1cccc(CC2C(=O)Nc3ccccc32)c1 (stereo not drawn) | · | ? | -14% | · | 19% | -31%[59 µM]
Cn1cccc1Cc1nnc(SCC(=O)Nc2ccccc2F)n1-c1ccc(F)cc1 | -3% | ? | -29% | 0% | 18% | 45µM*
CCN(CC)C(=O)Cn1cc(SCC(=O)Nc2cc(C)on2)c2ccccc21 | -16% | -12% | 89µM* | 19% | 14% | -7%
CNc1ccc(S(=O)(=O)NCC(=O)NCCCc2ccccc2)cc1[N+](=O)[O-] | · | 50µM* | ? | -7% | 1% | 40µM*
CCCCn1c(N)c(N(CCOC)C(=O)c2cc(-c3ccc(C)cc3)nc3ccccc23)c(=O)[nH]c1=O | -17% | 6% | -4% | · | 35% | -18%[0.501 µM]
O=[N+]([O-])c1cc([N+](=O)[O-])c2oc(-c3ccccc3)c(Br)c2c1O | · | 35µM* | 45µM* | 4% | ? | 50µM*
O=c1c(Cl)c(O)c2cccc3c4ccccc4n1c23 | 0% | -27% | -26% | 14µM* | 6% | 45µM*
COc1cc(O)c(C(CCN2CCN(c3ccccc3)CC2)c2ccc(N(C)C)cc2)c(OC)c1 (stereo not drawn) | · | 7.9µM* | 10µM* | -9% | 20µM* | ?
Cc1ccccc1NC(=O)c1c(F)c(F)c(F)c(F)c1F | 10% | 8% | -11% | 24% | 18% | 0%[12.7 µM]
Cc1ccc(S(=O)(=O)NCCc2cn3c(C)csc3n2)cc1 | · | 6% | 0% | · | 24%[57 µM] | -1%[59 µM]
CCOC(=O)c1ccc(CN(Cc2ccccc2)S(=O)(=O)c2ccc(C)cc2)cc1 | · | 5% | -22% | · | 94% | 66%[59 µM]
NCC(O)COc1cccc2ccccc12 (stereo not drawn) | · | · | · | 22% | · | 26%[59 µM]
COc1cc(-c2nc(Cc3c(F)cccc3Cl)no2)cc(OC)c1OC | -10% | 50µM* | -10% | -14% | 61% | ?
CCNC(=O)c1c(NC(=O)COc2ccc(F)cc2)sc2c1CCCC2 | · | -2% | -8% | · | 26% | ?
O=C(Cc1ccc(Cl)c(Cl)c1)Nc1ccccc1N1CCOCC1 | · | · | 12% | -3% | 54% | 79µM*
C=CC[C@@H]1C=C[C@H](O/N=C(\C)CCN2CCc3nc(CC)c(CC)cc3C2)[C@H](CO)O1 | · | · | · | -11% | · | ·
O=C1CC(c2ccc(S(=O)(=O)N3CCCCC3)cc2)CN1 (stereo not drawn) | 12%[11.4 µM] | -7% | -15% | 7% | 17% | -3%[59 µM]
Cc1cccc(/C=N/NC(=O)c2ccc(F)cc2)n1 | · | 11% | 4% | 40µM* | 56% | 14%
Cc1ccn2c(Nc3ccc(F)cc3)c(-c3ccccn3)nc2c1 | · | 14µM* | 25µM* | · | -14% | -48%[59 µM]
